KinaseGlo FLuc: Counterscreen for Luciferase (Kinase-Glo TM) Inhibition; actives 0.28% (n = 200,000); Kinase-Glo luciferase, ATP luminescence, 8 min; Potency, µM (titrated, usually from 38.3 µM), without a hit: at the highest dose activity change, negative = inhibition, hits mostly inhibitors; AID 1379, 2008; active means well fitted inhibition curve with a large enough effect; inconclusive means small, poorly fitted or top-dose-only effect; further: potency means the concentration at half of the fitted maximal effect; nearly all actives have a fitted effect of over 60% in size
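Compound is pinned into ATP-containing buffer (10 uM ATP, imidazole pH 7.2, 7 mM MgCl2). Kinase-Glo luciferase reagent is then added. Light output is recorded following an 8-min room-temperature incubation.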
Lamin A splicing: qHTS Assay for Modulators of Lamin A Splicing | HeLa LMNA splicing GFP/RFP minigene ratio, 48 h | Potency, µM (doses to about 46.1 µM), for inactives: at the top dose ratio change, negative = inhibition, hits mostly inhibitors | actives 0.01% (n = 200,000) | AID 1487, 2009; active means well fitted inhibition curve with a large enough effect in the signal ratio, with a control signal flat, not every such curve was filed as active; inconclusive means small, poorly fitted or top-dose-only effect, or effect the other way, or a change in a side signal; the % refers to the signal ratio; further: potency means the concentration at half of the fitted maximal effect
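S3 HeLa cells stably expressing lamin A-EGFP splicing minigene plus DsRed2, 600 cells/well, 48 h compound exposure at 37C. Laser-scanning cytometry; analysed as GFP (500-530 nm)/RFP (575-640 nm) total intensity ratio; 0.5% DMSO vehicle.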
PNC inhibitor: High Content Assay for Compounds that inhibit the Assembly of the Perinucleolar Compartment; activity change (PNC), negative = inhibition, % at 10 µM; actives 3.1% (n = 140,000); PC3M PTB-GFP, PNC prevalence imaging, 16 h; hits give low values; AID 2417, 2010;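 active means readout at or below -70, meaning at least 70% loss of cells showing the perinucleolar compartment, a nuclear body marking cancer cells; inconclusive means readout between -30 and a set limit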;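 further: plate controls were DMSO wells for no effect and camptothecin positive control wells for full effect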
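Read-out is percentage of cells bearing a perinucleolar compartment, from automated 20x imaging of fixed, Hoechst-stained PC3M PTB-GFP cells. Cells were seeded 4 h, then exposed 16 h to compound (23 nl of library stock) in duplicate plates.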
ALDH1A1 inh: qHTS Assay for Inhibitors of Aldehyde Dehydrogenase 1 (ALDH1A1) | Aldehyde dehydrogenase 1A1 (Homo sapiens), P00352 | Purified ALDH1A1, NADH fluorescence, propionaldehyde substrate | Potency, µM (titrated, usually from 75.3 µM), for inactives: at the highest dose activity, negative = inhibition, most hits filed as inhibitors | actives 7.3% (n = 220,000) | AID 1030, 2008;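 further: potency means the concentration at half of the fitted maximal effect; plate controls were no enzyme wells and a reference inhibitor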
Target sequence (P00352 whole entry, looked up): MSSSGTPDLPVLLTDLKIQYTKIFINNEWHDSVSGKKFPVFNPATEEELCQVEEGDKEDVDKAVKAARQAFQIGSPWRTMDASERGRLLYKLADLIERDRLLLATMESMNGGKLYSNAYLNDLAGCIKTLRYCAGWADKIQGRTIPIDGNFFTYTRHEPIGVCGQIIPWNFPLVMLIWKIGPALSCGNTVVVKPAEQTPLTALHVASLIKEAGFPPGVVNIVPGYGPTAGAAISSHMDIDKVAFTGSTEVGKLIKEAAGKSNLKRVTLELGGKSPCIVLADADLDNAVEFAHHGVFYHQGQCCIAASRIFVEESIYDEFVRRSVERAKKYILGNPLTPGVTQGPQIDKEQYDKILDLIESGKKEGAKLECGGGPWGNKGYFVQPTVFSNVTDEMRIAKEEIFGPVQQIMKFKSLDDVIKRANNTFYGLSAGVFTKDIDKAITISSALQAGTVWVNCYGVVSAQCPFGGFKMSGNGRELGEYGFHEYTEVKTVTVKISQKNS
HPGD inh: qHTS Assay for Inhibitors of HPGD (15-Hydroxyprostaglandin Dehydrogenase); actives 4.3% (n = 150,000); purified HPGD, NADH fluorescence kinetic, PGE2 substrate; Potency, µM, without a hit: at the highest dose activity change, negative = inhibition, most hits filed as inhibitors; 15-hydroxyprostaglandin dehydrogenase [NAD(+)] (Homo sapiens), P15428; further: potency means the concentration at half of the fitted maximal effect
Target sequence (P15428 whole entry, looked up): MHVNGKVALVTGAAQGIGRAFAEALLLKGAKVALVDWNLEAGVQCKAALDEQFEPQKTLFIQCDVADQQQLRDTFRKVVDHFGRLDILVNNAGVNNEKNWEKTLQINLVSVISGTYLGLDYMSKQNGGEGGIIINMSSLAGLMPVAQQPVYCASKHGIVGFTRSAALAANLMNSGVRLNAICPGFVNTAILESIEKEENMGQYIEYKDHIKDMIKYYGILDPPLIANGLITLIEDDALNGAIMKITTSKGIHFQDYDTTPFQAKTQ
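NADH formation kinetics: reaction with 30 uM PGE2 and 1 mM NAD+ (final), 20 nM enzyme, Tris-HCl pH 8 with Tween 20, after 15 min compound preincubation at room temperature. Fluorescence change, last versus first of five reads.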
The depositor's hits bear a star; ? = inconclusive; · = no result shown; ! = not active in a repeat; [ ] = dose if it differs, or a comment. Only some compounds are listed: those with a hit (about 10% of all), similar ones and a draw of the others. Unless noted, the call rests on the fitted dose curve; in most records, active means well fitted inhibition curve with a large enough effect (not every such curve was filed as active); inconclusive means small, poorly fitted or top-dose-only effect, or another doubt; inactive means no such curve, though single readings can be large or run the other way. Unless noted, on the % scale 0 is the no-effect control and ±100 the full control effect.

SMILES | KinaseGlo FLuc | Lamin A splicing | PNC inhibitor | ALDH1A1 inh | HPGD inh
CN(C(=O)c1ccc(=O)n(Cc2ccc(Cl)cc2)c1)c1ccccc1 | 3% | · | · | 14µM* | ·
Cc1ccc(NC(=O)CN2CCc3ccccc3C2)cc1S(=O)(=O)N(C)C | 3% | -20%[46 µM] | · | ? | ·
O=C(NC(=S)Nc1ccc(CN2CCOCC2)cc1)c1ccc([N+](=O)[O-])cc1 | 2% | -14% | ? | ? | -17%
CC(C)CNC(=O)c1ccc(NC(=O)c2ccccc2[N+](=O)[O-])cc1 | -5% | -16% | -84* | -1% | ?
CCCCSc1nnc([C@H](C)NC(=O)OC(C)(C)C)o1 | 1% | 4% | ? | 22µM* | -30%
COc1ccc(C(=O)N/N=C\c2coc3ccccc3c2=O)cc1 | · | · | · | 3.5µM* | ·
COCCNC(=O)Nc1ccc2c(c1)N(C)C(=O)CS2 | 5% | 12% | -9 | 22µM* | -7%
CC1(C)Cc2c(sc3nnn(Cc4ccccc4)c(=O)c23)CO1 | -6% | ? | 14 | ? | 32µM*
O=C(CSc1ccc(-c2ccco2)nn1)N1CCCCCC1 | -1% | ? | · | ? | ·
CCn1c(N)c(C(=O)NCc2cccnc2)sc1=S | 3% | -1% | 36 | 1% | -6%
C/C(=N/NS(C)(=O)=O)c1ccc2ccccc2c1 | 1% | -8% | -103* | 9% | -11%
Cc1nnc(SCC(=O)Nc2sc3c(c2C(N)=O)CCCC3)[nH]c1=O | 5% | 13% | 60 | -5% | -13%
N#Cc1c(/N=C/c2cccs2)sc2c1CCCCC2 | ? | 9% | ? | ? | ?
CSc1ccc(CNc2ccccc2)cc1 | -2% | 0% | -23 | -14% | -16%
Cc1ccc(S(=O)(=O)NCC(c2ccco2)N2CCN(c3ccccc3F)CC2)cc1 (stereo not given) | · | -4%[46 µM] | · | · | ·
COc1ccccc1-c1nc(NCc2cnc(C)cn2)c2ccccc2n1 | -1% | -11% | · | ? | ?
CC1(O)CC(=O)N(c2ccccc2)O1 (stereo not given) | -1% | 19% | -13 | 22µM* | -10%
O=S(=O)(c1ccccc1)N1CCC2(CCCN(Cc3cc(C(F)(F)F)cc(C(F)(F)F)c3)C2)CC1 | -2% | · | · | ? | -14%
Cc1cc(=O)[nH]c2nnc(SCc3ccccc3F)n12 | · | 6%[46 µM] | · | · | ·
CCOC(=O)c1[nH]n(-c2ccc(Cl)cc2)c(=O)c1C | -1% | 7% | -114* | ? | -6%
COc1ccc(NC(=O)c2c(NC(=O)CNCc3ccco3)sc3c2CCC3)cc1 | 4% | ? | -9 | ? | -17%
Cc1ccc(C(=O)NN2C(=O)/C(=C/c3cn(C)c4ccccc34)SC2=S)cc1 | 1% | 16% | 28 | 6% | -20%
C#CCSC1=C(C#N)C(c2cccs2)C(C(=O)OCC)=C(C)N1 (stereo not given) | 1% | -6% | 24 | 25µM* | -23%
CCC(=O)N1c2ccccc2CC1C(=O)NCCCN1CCN(c2cccc(Cl)c2)CC1 (stereo not given) | · | -12%[46 µM] | · | · | ·
Cc1nc2cc3nc(C)sc3cc2s1 | -16% | -6% | 25 | 1.8µM* | 13µM*
SMILES | KinaseGlo FLuc | Lamin A splicing | PNC inhibitor | ALDH1A1 inh | HPGD inh
Nc1c(C(=O)NCC2CCCO2)sc(=S)n1-c1ccccc1 (stereo not given) | -3% | -3% | -3 | 14µM* | 25µM*
O=C(Oc1ccc(Br)cc1C(=S)N1CCCC1)c1ccccc1F | -1% | ? | -28 | 11µM* | 25µM*
COc1ccc(-c2cc3c(nn2)-c2ccccc2C3=O)cc1 | 5µM* | 9%[46 µM] | · | 6% | ·
O=[N+]([O-])c1cc2c(c(CSc3nnc4ccccn34)c1)OCOC2 | -1% | -13% | 32 | ? | -15%
CC1=NN(c2ccc(S(=O)(=O)O)cc2Cl)C(=O)C1 | -1% | 3%[46 µM] | · | 11µM* | ·
CCC(Sc1nnnn1C)C(=O)Nc1ccc(C(C)=O)cc1 (stereo not given) | 0% | -3% | -87* | -9% | -8%
COc1ccccc1N1CCN(/N=C/C=C\c2ccccc2[N+](=O)[O-])CC1 | 0% | ? | · | ? | ·
COc1ccc(-n2c(SCC(=O)N3CCCc4ccccc43)nc3c([nH]c4ccccc43)c2=O)cc1 | · | -8%[46 µM] | · | · | ·
COc1ccc(N=c2scc(-c3ccc(S(=O)(=O)N4CCOCC4)cc3)n2CCCO)cc1 | 3% | ? | -100* | ? | -13%
CCCn1c(C)nc2c(NCCN3CCOCC3)nc(C)nc21 | 0% | · | · | 8% | -11%
Cn1c(=O)c2c(nc(NN=C3CCCCC3)n2C)n(C)c1=O | 11µM* | · | · | ? | ·
CCOC(=O)c1sc(-c2ccccc2)cc1N | -6% | 11% | ? | ? | ?
CC(=O)c1cc2c(cc1NC(=O)CN1CCN(c3cccc(C(F)(F)F)c3)CC1)OCO2 | 0% | 0% | -100* | 299% | 56%
Cc1c(N=Cc2c(O)n(Cc3ccco3)c(=O)c3ccccc23)c(=O)n(-c2ccccc2)n1C | -2% | ? | -100*! | -12% | -12%
O=C(NCC1CCCO1)c1sc2cc(Cl)ccc2c1Cl (stereo not given) | -1% | ? | ? | ? | 14µM*
CCC(=O)NCCCNc1nc2c(C)cccc2cc1C#N | 0% | · | · | ? | ·
COc1ccc(Nc2ncc3c(n2)CCN(Cc2ccccc2C)C3)c(OC)c1 | · | 5%[46 µM] | · | · | ·
CC(C)(C)C(=O)NC(=S)Nc1ccc(F)cc1 | 12% | ? | 21 | 22µM* | -13%
S=c1[nH]nc(-c2ccco2)n1/N=C/c1ccccc1Cl | · | -8% | -20 | 10µM* | ·
CCc1ccc(CC2S/C(=C(\C#N)C(C)=O)NC2=O)cc1 (stereo not given) | 1% | ? | -11 | -15% | ?
COc1ccc(OCc2nnc(SCC(=O)NCc3ccco3)o2)cc1 | -2% | 4% | ? | 1% | -11%
CC(/C=C1\N=C(SCc2ccccc2)SC1=O)=C\c1ccccc1 | 5% | 1% | ? | 22µM* | -19%
CCOC(=O)C1Cn2c(nc3c(c2=O)C2(CCCC2)Cc2ccccc2-3)S1 (stereo not given) | 2% | ? | -103* | ? | ?
Nc1nn2c(C(F)(F)F)cc(=O)[nH]c2c1N=Nc1cccc(F)c1 | -1% | -15%[46 µM] | · | -4% | ·

Compound activity: PubChem, National Center for Advancing Translational Sciences (NCATS)
